Measurements: PubChem BioAssay (NCATS)
Inconclusive results are not listed. A number with no mark means an inactive call. The source made the active and inactive calls. Calls come from the whole dose curve; as a rule, active = well fitted inhibition curve with a large enough effect; inconclusive = small, poorly fitted or top-dose-only effect; inactive = flat fitted curve, though single readings scatter. Peptide text beside a SMILES is read from it.

Tested on: CP286
Experiment: qHTS profiling for inhibitors of Plasmodium falciparum proliferation (AID 504749); note: nearly all actives have a fitted effect of over 60% in size;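 for activity, negative = inhibition: 0% = DMSO vehicle and full inhibition = artemisinin control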
Details: P. falciparum in erythrocytes, SYBR Green DNA, 72 h; series mostly up to 12.8 µM; activity, negative = inhibition: at the top concentration
Method in brief: (§1)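 Quantitative HTS: compounds pinned into medium, infected erythrocytes added (0.3% parasitemia, 2.5% hematocrit), 72 h culture at 37 C under 5% CO2. Saponin/Triton lysis with SYBR Green I, overnight RT, then fluorescence read.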
Potency is the fitted concentration of half-maximal effect.

Going from `CN(C)CCCOC1C(C(O)CO)OC2OC(C)(C)O[C@@H]21` (stereo partly specified) to `CC1(C)OC2CO[C@]3(COS(N)(=O)=O)OC(C)(C)OC3C2O1` (stereo partly specified), the “activity, negative = inhibition” value falls from 0.362% [at 28.7 µM] to -2.28% [at 28.7 µM].

Going from `CCC(C)C(=O)OC1CCC=C2C=CC(C)C(CCC3CC(O)CC(=O)O3)[C@@H]21` (stereo partly specified) to `CCC(CCC(C)C1CCC2C3CC=C4CC(O)CC[C@@]4(C)C3CC[C@@]12C)C(C)C` (stereo partly specified), the “activity, negative = inhibition” value falls from 0.153% [at 28.7 µM] to -4.19% [at 28.7 µM].

First: CC(=O)OC1CCC2C3CCc4cc(O)ccc4C3CCC12C (stereo unspecified)
Second: CC(=O)[C@]1(O)CCC2C3C=C(Cl)C4=CC(=O)C5CC5[C@@]4(C)C3CC[C@]21C (stereo partly specified)
The “activity, negative = inhibition” value of the first is lower: 0.267% [at 28.7 µM] for the first, 0.427% [at 28.7 µM] for the second.

First: CC[C@@]12CCCN3CCc4c(n(c5ccccc45)[C@](O)(C(=O)OC)C1)C32 (stereo partly specified)
Second: CC(C)C1CCC(C(=O)NC(Cc2ccccc2)C(=O)O)CC1 (stereo unspecified)
The “activity, negative = inhibition” value of the first is lower: -6.56% [at 28.7 µM] for the first, 0.566% [at 28.7 µM] for the second.

First: CN1CC(=O)N=C1N
Second: CC1CCC(C(C)C)C(=O)C1 (stereo unspecified)
The “activity, negative = inhibition” value of the first is higher: 0.16% [at 28.7 µM] for the first, -0.267% [at 28.7 µM] for the second.

Compared with `OCC1OC([S-])[C@H](O)C(O)C1O.[Au+]` (stereo partly specified), `CC(=O)N[C@@H]1C(O)OC(CO)C(O)C1O` (stereo partly specified) is higher in “activity, negative = inhibition” value: -2.24% [at 28.7 µM] for the first, -0.356% [at 28.7 µM] for the second.

Compared with `C[C@]12CCC(=O)C=C1CCC1C2C(=O)C[C@]2(C)C1CC[C@]2(O)C(=O)CO` (stereo partly specified), `CCCC(=O)O[C@]1(C(=O)CO)CCC2[C@@H]3CCC4=CC(=O)CC[C@]4(C)C3C(O)C[C@]21C` (stereo partly specified) is lower in “activity, negative = inhibition” value: -0.327% [at 28.7 µM] for the first, -5.7% [at 28.7 µM] for the second.

First: OCC1O[C@H](OC2C(CO)O[C@@](O)(CO)C2O)C(O)C(O)C1O (stereo partly specified)
Second: CNC1CC(N)[C@H](O)[C@@H](O[C@@H]2OC(CO)C3OC4(OC(C(N)CO)C(O)C(O)C4O)O[C@@H]3[C@H]2O)C1O (stereo partly specified)
The “activity, negative = inhibition” value of the first is higher: 1.98% [at 28.7 µM] for the first, 0.0588% [at 28.7 µM] for the second.

Going from `CC1(C)OC2CC(=O)OC[C@@]23C1CC(=O)[C@]1(C)C3CC[C@@]2(C)C(c3ccoc3)OC(=O)C3O[C@@]321` (stereo partly specified) to `C[C@]12C=CC(=O)C=C1CCC1C2C(O)C[C@]2(C)C1CC[C@]2(O)C(=O)CO` (stereo partly specified), the “activity, negative = inhibition” value falls from 0.0454% [at 28.7 µM] to -0.297% [at 28.7 µM].

Going from `CCOC(=O)C1=CC(OC(CC)CC)C(NC(C)=O)C(N)C1` (stereo unspecified) to `CC(=O)N[C@H](CC(C)C)C(=O)O`, the “activity, negative = inhibition” value rises from 0.741% [at 28.7 µM] to 1.09% [at 28.7 µM].

Going from `COC(=O)C(Cc1ccccc1)NC(=O)C(N)CC(=O)O` (stereo not drawn) (H-Asp-Phe-OMe; configuration not given here) to `C[C@]1(c2ccccc2)OC(C(=O)O)=CC1=O`, the “activity, negative = inhibition” value rises from 0.293% [at 28.7 µM] to 0.402% [at 28.7 µM].

Going from `CC1(C)S[C@H]2C(NC(=O)[C@@H](N)c3ccc(O)cc3)C(=O)N2[C@@H]1C(=O)O` (stereo partly specified) to `Nc1nc2ncc(CNc3ccc(C(=O)NC(CCC(=O)O)C(=O)O)cc3)nc2c(=O)[nH]1` (stereo unspecified), the “activity, negative = inhibition” value rises from -2.72% [at 28.7 µM] to 0.889% [at 28.7 µM].

Compared with `CC(C)=CCC[C@](C)(O)C1CC=C(C)CC1` (stereo partly specified), `O=C1OC(CO)C(O)C(O)C1O` (stereo unspecified) is higher in “activity, negative = inhibition” value: -1.67% [at 28.7 µM] for the first, 0.622% [at 28.7 µM] for the second.

Compared with `COc1ccc2cc(C(C)CO)ccc2c1` (stereo unspecified), `C/C1=C2N=C(/C=C3N=C(/C(C)=C4\[N-]C(C)(C5N=C1C(C)(CCC(=O)NCC(C)OP(=O)([O-])O[C@H]1C(O)C(n6cnc7cc(C)c(C)cc76)O[C@@H]1CO)C5CC(N)=O)C(C)(CC(N)=O)C4CCC(N)=O)C(C)(CC(N)=O)C\3CCC(N)=O)C(C)(C)C/2CCC(N)=O.[CH2-]C1OC(n2cnc3c(N)ncnc32)C(O)C1O.[Co]` (stereo partly specified) is lower in “activity, negative = inhibition” value: 1.27% [at 28.7 µM] for the first, -0.871% [at 28.7 µM] for the second.

In the case of `CNC1C(OC2C(O[C@@H]3C(O)C(O)[C@@H](N=C(N)N)C(O)C3N=C(N)N)OC(C)[C@@]2(O)CO)OC(CO)C(O)C1O` (stereo partly specified), the “activity, negative = inhibition” value is reported as -3.56% [at 28.7 µM].

In the case of `NC(C(=O)O)[C@@H]1CC(Cl)=NO1` (stereo partly specified), the Potency is reported as 794 nM (active).
In the case of `CO[C@]12C(COC(N)=O)C3=C(C(=O)C(C)=C(N)C3=O)N1CC1NC12` (stereo partly specified), the Potency is reported as 501 nM (active).
For `COC1C=CO[C@@]2(C)Oc3c(C)c(O)c4c(O)c(c(C=NN5CCN(C)CC5)c(O)c4c3C2=O)NC(=O)/C(C)=C\C=CC(C)C(O)[C@@H](C)C(O)C(C)[C@H](OC(C)=O)C1C` (stereo partly specified), the Potency was 2510 nM (active).
For `COc1cc(C2c3cc4c(cc3C(O[C@@H]3OC5COC(c6cccs6)OC5C(O)C3O)C3COC(=O)C23)OCO4)cc(OC)c1O` (stereo partly specified), the Potency was 1260 nM (active).

Tested on: CP291
Experiment: as above
Details: P. falciparum in erythrocytes, SYBR Green DNA, 72 h; series mostly up to 12.8 µM; activity, negative = inhibition: at the top concentration
Method in brief: as §1

Compared with `CN(C)CCCOC1C(C(O)CO)OC2OC(C)(C)O[C@@H]21` (stereo partly specified), `CC1(C)OC2CO[C@]3(COS(N)(=O)=O)OC(C)(C)OC3C2O1` (stereo partly specified) is lower in “activity, negative = inhibition” value: 0.0405% [at 28.7 µM] for the first, -6.63% [at 28.7 µM] for the second.

Compared with `CCC(C)C(=O)OC1CCC=C2C=CC(C)C(CCC3CC(O)CC(=O)O3)[C@@H]21` (stereo partly specified), `CCC(CCC(C)C1CCC2C3CC=C4CC(O)CC[C@@]4(C)C3CC[C@@]12C)C(C)C` (stereo partly specified) is lower in “activity, negative = inhibition” value: -1.03% [at 28.7 µM] for the first, -5.91% [at 28.7 µM] for the second.

First: CC(=O)OC1CCC2C3CCc4cc(O)ccc4C3CCC12C (stereo unspecified)
Second: CC(=O)[C@]1(O)CCC2C3C=C(Cl)C4=CC(=O)C5CC5[C@@]4(C)C3CC[C@]21C (stereo partly specified)
The “activity, negative = inhibition” value of the first is lower: -6.18% [at 28.7 µM] for the first, -0.932% [at 28.7 µM] for the second.

Compared with `CC[C@@]12CCCN3CCc4c(n(c5ccccc45)[C@](O)(C(=O)OC)C1)C32` (stereo partly specified), `CC(C)C1CCC(C(=O)NC(Cc2ccccc2)C(=O)O)CC1` (stereo unspecified) is lower in “activity, negative = inhibition” value: 1.37% [at 28.7 µM] for the first, -0.0135% [at 28.7 µM] for the second.

First: CN1CC(=O)N=C1N
Second: CC1CCC(C(C)C)C(=O)C1 (stereo unspecified)
The “activity, negative = inhibition” value of the first is higher: 5.05% [at 28.7 µM] for the first, -3.12% [at 28.7 µM] for the second.

Compared with `OCC1OC([S-])[C@H](O)C(O)C1O.[Au+]` (stereo partly specified), `CC(=O)N[C@@H]1C(O)OC(CO)C(O)C1O` (stereo partly specified) is lower in “activity, negative = inhibition” value: 3.27% [at 28.7 µM] for the first, 0.289% [at 28.7 µM] for the second.

Compared with `C[C@]12CCC(=O)C=C1CCC1C2C(=O)C[C@]2(C)C1CC[C@]2(O)C(=O)CO` (stereo partly specified), `CCCC(=O)O[C@]1(C(=O)CO)CCC2[C@@H]3CCC4=CC(=O)CC[C@]4(C)C3C(O)C[C@]21C` (stereo partly specified) is higher in “activity, negative = inhibition” value: -3.31% [at 28.7 µM] for the first, -0.499% [at 28.7 µM] for the second.

Compared with `OCC1O[C@H](OC2C(CO)O[C@@](O)(CO)C2O)C(O)C(O)C1O` (stereo partly specified), `CNC1CC(N)[C@H](O)[C@@H](O[C@@H]2OC(CO)C3OC4(OC(C(N)CO)C(O)C(O)C4O)O[C@@H]3[C@H]2O)C1O` (stereo partly specified) is higher in “activity, negative = inhibition” value: -2.56% [at 28.7 µM] for the first, -2.27% [at 28.7 µM] for the second.

Compared with `CC1(C)OC2CC(=O)OC[C@@]23C1CC(=O)[C@]1(C)C3CC[C@@]2(C)C(c3ccoc3)OC(=O)C3O[C@@]321` (stereo partly specified), `C[C@]12C=CC(=O)C=C1CCC1C2C(O)C[C@]2(C)C1CC[C@]2(O)C(=O)CO` (stereo partly specified) is lower in “activity, negative = inhibition” value: -7.36% [at 28.7 µM] for the first, -8.4% [at 28.7 µM] for the second.

First: CCOC(=O)C1=CC(OC(CC)CC)C(NC(C)=O)C(N)C1 (stereo unspecified)
Second: CC(=O)N[C@H](CC(C)C)C(=O)O
The “activity, negative = inhibition” value of the first is lower: -4.36% [at 28.7 µM] for the first, 3.87% [at 28.7 µM] for the second.

Going from `COC(=O)C(Cc1ccccc1)NC(=O)C(N)CC(=O)O` (stereo not drawn) (H-Asp-Phe-OMe; configuration not given here) to `C[C@]1(c2ccccc2)OC(C(=O)O)=CC1=O`, the “activity, negative = inhibition” value falls from 0.0987% [at 28.7 µM] to -2.11% [at 28.7 µM].

First: CC1(C)S[C@H]2C(NC(=O)[C@@H](N)c3ccc(O)cc3)C(=O)N2[C@@H]1C(=O)O (stereo partly specified)
Second: Nc1nc2ncc(CNc3ccc(C(=O)NC(CCC(=O)O)C(=O)O)cc3)nc2c(=O)[nH]1 (stereo unspecified)
The “activity, negative = inhibition” value of the first is higher: -1.05% [at 28.7 µM] for the first, -15.6% [at 28.7 µM] for the second.

Going from `CC(C)=CCC[C@](C)(O)C1CC=C(C)CC1` (stereo partly specified) to `O=C1OC(CO)C(O)C(O)C1O` (stereo unspecified), the “activity, negative = inhibition” value rises from -5.28% [at 28.7 µM] to -2.32% [at 28.7 µM].

First: COc1ccc2cc(C(C)CO)ccc2c1 (stereo unspecified)
Second: C/C1=C2N=C(/C=C3N=C(/C(C)=C4\[N-]C(C)(C5N=C1C(C)(CCC(=O)NCC(C)OP(=O)([O-])O[C@H]1C(O)C(n6cnc7cc(C)c(C)cc76)O[C@@H]1CO)C5CC(N)=O)C(C)(CC(N)=O)C4CCC(N)=O)C(C)(CC(N)=O)C\3CCC(N)=O)C(C)(C)C/2CCC(N)=O.[CH2-]C1OC(n2cnc3c(N)ncnc32)C(O)C1O.[Co] (stereo partly specified)
The “activity, negative = inhibition” value of the first is higher: 13.3% [at 28.7 µM] for the first, -1.06% [at 28.7 µM] for the second.

`CNC1C(OC2C(O[C@@H]3C(O)C(O)[C@@H](N=C(N)N)C(O)C3N=C(N)N)OC(C)[C@@]2(O)CO)OC(CO)C(O)C1O` (stereo partly specified) was tested, and the “activity, negative = inhibition” value was -4.97% [at 28.7 µM].

In the case of `NC(C(=O)O)[C@@H]1CC(Cl)=NO1` (stereo partly specified), the Potency is reported as 2130 nM (active).
For `COC1C=CO[C@@]2(C)Oc3c(C)c(O)c4c(O)c(c5c(nc6cc(C)ccn65)c4c3C2=O)NC(=O)/C(C)=C\C=CC(C)C(O)[C@@H](C)C(O)C(C)[C@@H](OC(C)=O)C1C` (stereo partly specified), the Potency was 13500 nM (active).
With `COC1C=CO[C@@]2(C)Oc3c(C)c(O)c4c(O)c(c(C=NN5CCN(C)CC5)c(O)c4c3C2=O)NC(=O)/C(C)=C\C=CC(C)C(O)[C@@H](C)C(O)C(C)[C@H](OC(C)=O)C1C` (stereo partly specified) the Potency was 4260 nM (active).
`COc1cc(C2c3cc4c(cc3C(O[C@@H]3OC5COC(c6cccs6)OC5C(O)C3O)C3COC(=O)C23)OCO4)cc(OC)c1O` (stereo partly specified) was tested, and the Potency was 4260 nM (active).
